For 40 compounds, growth results are on record in PubChem BioAssay (NCI).

Several values for one entry are separate records, joined by “and”; a condition that tells them apart may be missing. Identical values can stand only once. This is part of a sample that, as a whole, favours compounds with a hit. Of some 83,000 tested, about 20% had one in any assay.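 Note: values are percent growth. 100 is the growth of untreated cells, values between 100 and 0 indicate rising inhibition; between -100 and 0 indicates cell death.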 Values without a mark were called inactive. Activity calls are given as the source filed them. How the source made its calls: active means growth percent below 10; inactive means the rest.

For this experiment, the system named is MDA-MB-468 breast. Nature of the experiment: NCI-60 one-dose screen, 48 h (100 = growth as untreated, 0 = no growth, -100 = all killed). The following applies: 10 µM unless noted.
Turning to `COc1cc(-c2nc3c(ncc4ccc(=O)n(-c5ccccc5)c43)s2)cc(OC)c1OC`, the growth is 47.3%.
With `O=S(=O)(NCCCNc1cc(-c2cn(-c3ccccc3)nc2-c2cccc(O)c2)ccn1)c1ccccc1`, the growth is 4.3% (active).
Turning to `CCN1CCN(c2nc(C)cc(N(CCCNc3ccnc4cc(Cl)ccc34)Cc3ccco3)n2)CC1`, the growth was 84.2%.
As to `COc1ccc(NC(=O)c2sc3nc(C)c(C(C)=O)cc3c2N)cc1`, the growth is 91.8%.
Regarding `O=c1[nH]c(CN2CCN(c3ccccc3)CC2)nc2c(Br)cc(Br)cc12`, the growth was 114%.
Regarding `CCN(CC)CCOc1ccc(NC(=O)C(C(C)C)N2C(=O)/C(=C/c3ccc(Br)cc3)SC2=S)cc1` (stereo not given), the growth was 63.2%.
For `COc1ccc(C(=O)N2NC(=O)/C(=C/c3ccc(Br)cc3)N=C2c2ccccc2)cc1` the value was 91.8%; for `CSc1ccc2c(c1)C(N1CCN(C)CC1)Cc1ccccc1S2` (stereo not given), -66.4% (active); for `N#Cc1c(NC(=O)NCc2ccccc2)sc2c1CCCC2`, -33.5% (active).
For `O=C(O)c1ccc(-n2cc(/C=N/Nc3ccccc3)c(-c3ccc(F)cc3F)n2)cc1` the value was 89.3%; for `Nc1c(C(=O)Nc2ccccc2Cl)sc2nc3c(cc12)CN(Cc1ccccc1)CC3`, 102%; for `N/C(=N\c1nc2c(Cl)cccc2s1)C(Cl)(Cl)Cl`, 22.6%.
In the case of `Nc1cc2c(cc1N)-c1ccccc1C2`, the growth is 89.4% and 97.8%.
For `COc1cc(Nc2ccnc(N3CCN(c4ccnc5cc(Cl)ccc45)CC3)n2)cc(OC)c1` the value was -0.859% (active).
On to `O=C1CCCCC1(c1ccccc1)c1ccccc1`, for which the growth is 98.4%.
In the case of `CN(C)c1cc(NN=C(c2ccc(O)cc2)c2ccc(O)cc2)c([N+](=O)[O-])cc1[N+](=O)[O-]`, the growth is 102%.
For the compound `CCc1ccc(CCC(=O)Nc2ncc(Cc3cc(Cl)ccc3Cl)s2)o1`, the growth was -23% (active).
Consider `CC(=O)Nc1cccc(Cl)c1C`, for which the growth was 103%.
`C/C(=C\c1ccccc1)C(O)C(=O)c1nc2ccc([N+](=O)[O-])cc2[nH]c1=O` (stereo not given): the growth is 89.7%.
For `CCN(CC)CCCOCCCNc1cc(OC)cc2cccnc12` the value was -6.79% (active); for `NC(=O)c1ccc(-c2cccc3c(=O)nc(N4CCOCC4)oc23)cc1`, 105%; for `CC(O)c1cc2ccccc2c(=O)o1` (stereo not given), 98.7%.
For `CNC(=O)c1cc(Oc2ccc(NC(=O)Nc3ccc(Cl)c(C(F)(F)F)c3)c(F)c2)ccn1` the value was -49.1% (active); for `CCn1c2ccccc2c2cc(C(O)c3cccc4ncccc34)ccc21` (stereo not given), 14.2%.
In the case of `COc1cccc(C(=O)Nc2cccc(NC(=O)c3ccccn3)c2)c1`, the growth is 105%.
`COc1cccc(O)c1/C=C(/C)c1ccc2c(OC)cccc2[o+]1`: the growth was 112%.
On to `Cc1nc2ccccc2c(/C=C/c2ccc(Cl)cc2)c1C(=O)/C=C/c1ccc(Cl)cc1`, for which the growth is -50.9% (active).
On to `Cc1cc(-c2ccccc2)cc(SC#N)[n+]1[O-]`, for which the growth is 34.8%.
For `CC(C)(C)OC(=O)N1CCN(S(=O)(=O)/N=C2\NC(=O)NC2=C(Cl)Cl)CC1` the value was 63.7%; for `NS(=O)(=O)OCC1OC(n2cnc3cncnc32)C(O)C1O` (stereo not given), 5.51% [0.1 µM] (active) and -18.9% [0.1 µM] (active).
As to `CCCCC/C=C/C/C=C/CCCCCCCC1=NC(C)(C)CN1C(C)C`, the growth is -42.8% (active).
Turning to `O=c1cc(NC2CCN(CCCc3ccccc3)CC2)c2cc(Cl)ccc2o1`, the growth is -13.1% (active).
On to `C#CCN1C(=O)/C(=c2\sc3n(c2=O)NC2C(N=3)N(CC)C(=O)N2CC)c2ccccc21` (stereo not given), for which the growth is 10.8%.
For the compound `COc1ccc(/C=C/C(=O)c2cc(OC)c(OC)c(OC)c2)cc1OCc1cn(Cc2ccc(F)cc2)nn1`, the growth is 25.2%.
As for `CCOC(=O)C(C(=O)OCC)C1CCCCC1`, the growth was 105%.
As for `O=C1Nc2ccccc2/C1=C\c1c(-c2ccccc2)nc2ccccn12`, the growth is 15.3%.
For `CCCCCCCCCCCCCCCc1cc(O)ccc1[N+](=O)[O-]` the value was 111%; for `Cc1ccc(S(=O)(=O)Nc2cc(Sc3ccccc3)c(O)c3ccccc23)cc1`, -53.9% (active); for `CC[C@@H](C(=O)[C@@H](C)[C@@H](O)[C@H](C)[C@@H]1O[C@@H]([C@@H](CC)C(=O)O)CC[C@@H]1C)[C@H]1OC2(C=C[C@@H](O)[C@]3(CC[C@@](C)([C@H]4CC[C@](O)(CC)[C@H](C)O4)O3)O2)[C@H](C)C[C@@H]1C` (stereo not given in full), -9.66% (active).
As to `CCCCCCNC(=O)Oc1ccc(/C(=C(\C)c2ccc(Cl)cc2)c2ccc(OCCCN(C)C)cc2)cc1`, the growth is 92%.
